Assay outcomes (PubChem BioAssay)
Only some compounds are listed: those with a hit (about 3.1% of all), similar ones and a draw of the others.
TRb-SRC2 inh = inhibitors of human thyroid hormone receptor beta-SRC2 interaction | P10828 | 280,000 compounds, 0.065% hits | TRbeta-SRC2 peptide binding, fluorescence polarization; receptor liganded with 1 µM T3 | Potency, µM (series often up to 106 µM), usual class: inhibitors; note: nearly all actives have a fitted effect of over 50% in size
Target sequence (P10828 whole entry, looked up): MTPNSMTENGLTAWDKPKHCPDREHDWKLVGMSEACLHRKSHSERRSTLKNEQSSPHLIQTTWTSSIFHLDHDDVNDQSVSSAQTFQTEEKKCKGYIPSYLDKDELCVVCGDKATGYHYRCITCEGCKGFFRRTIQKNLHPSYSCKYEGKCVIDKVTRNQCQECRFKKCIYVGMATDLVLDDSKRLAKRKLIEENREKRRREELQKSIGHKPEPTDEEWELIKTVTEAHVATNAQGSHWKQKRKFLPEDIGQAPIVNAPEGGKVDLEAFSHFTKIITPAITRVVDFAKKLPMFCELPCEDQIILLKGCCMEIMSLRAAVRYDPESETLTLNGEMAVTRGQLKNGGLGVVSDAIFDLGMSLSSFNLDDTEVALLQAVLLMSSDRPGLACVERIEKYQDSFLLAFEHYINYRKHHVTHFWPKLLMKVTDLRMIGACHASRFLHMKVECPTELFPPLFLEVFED
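Polarization signal, normalized between peptide-alone and full complex controls, measured compound effects on T3-liganded human TRb LBD (0.6 uM) binding 20 nM Texas Red SRC2 peptide after 5 hr.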
TR SRC2 fluor cs = alters Texas Red total fluorescence, flagging assay interference. Potency, µM (highest dose often 106 µM). AID 1479. TRb/SRC2 Texas Red total fluorescence interference. 280,000 compounds, 0.29% hits; active = well fitted curve in either direction with a large enough effect; inconclusive = small, poorly fitted or top-dose-only effect
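Human TRβ ligand-binding domain (0.6 uM) and Texas Red SRC2 peptide (20 nM) in Tris buffer with 1 uM T3 and 5% DMSO were incubated with pinned compound for 5 hr at ambient temperature. Total fluorescence was computed as S + 2P (555/632 nm).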
Tau ThT inhib = tau fibrillization inhibition (ThT binding); P10636; recombinant tau K18 P301L, heparin-induced fibrillization, ThT fluorescence; Potency, µM (top dose mostly 57.4 µM), actives largely listed as inhibitors; 270,000 compounds, 2.1% hits; AID 1460; note: nearly all actives have a fitted effect of over 55% in size
Target sequence (P10636 561-689 P618L limits assumed): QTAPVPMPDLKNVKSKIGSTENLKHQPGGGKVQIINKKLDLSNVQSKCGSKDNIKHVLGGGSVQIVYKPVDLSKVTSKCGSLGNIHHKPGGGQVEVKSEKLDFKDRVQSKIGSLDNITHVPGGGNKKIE
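Tau K18 P301L fragment (15 uM unlabeled plus 0.24 uM Alexa 594-labeled) in 100 mM sodium acetate pH 7 with compound, fibrillization induced by 20 uM heparin for 6 hr at 37 C. Thioflavin T (30 uM) added, fluorescence read after 1 hr (ex 450, em 510 nm).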
Tau FP inhib = inhibitors of human tau fibril formation; P10636; K18 P301L tau heparin fibrillization, Alexa594 FP, 6 h; Potency, µM (highest dose often 57.7 µM), hits mostly inhibitors; 280,000 compounds, 0.39% hits; AID 1468; note: nearly all actives have a fitted effect of over 55% in size
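K18 P301L tau (15 uM unlabeled/0.24 uM Alexa 594-labeled, final) + compound + heparin 20 uM final; 100 mM NaOAc pH 7; 6 hr 37 C; ThT 30 uM final added, 1 hr RT; FP ex 555/em 632 nm.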
Tau fluor cs = counter-screen for tau fibril formation inhibitors. tau K18 P301L (four-repeat tau fragment) Alexa594 fluorescence, heparin fibrillization. Potency, µM (series often up to 57.7 µM). 280,000 compounds, 0.93% hits. AID 1463; note: nearly all actives have a fitted effect of over 55% in size
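Human K18 P301L tau (15 uM unlabeled plus 0.24 uM Alexa 594-labeled, final) in 100 mM sodium acetate pH 7 was mixed with compound and 20 uM heparin and incubated 6 hr at 37 C.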
Each line names hits and unclear results; the compound was inactive in the other large screens; [ ] = another dose, or the depositor's remark. Unless noted, calls come from the whole dose curve; as a rule, active = well fitted curve in the direction sought with a large enough effect; inconclusive = small, poorly fitted or top-dose-only effect, or another doubt; inactive = no such curve, though single readings can be large; an effect the other way counts as inactive or inconclusive.

Cc1cc(N)ccc1-n1c(C)ccc1C	TRb-SRC2 inh 7.9µM, TR SRC2 fluor cs 13µM[fluorescent], Tau ThT inhib 14µM, Tau FP inhib inconclusive
CCCNc1ncnc2c1c(-c1ccccc1)cn2-c1ccccc1	none
CCC(C(=O)OCC(=O)Nc1cc(Cl)cc(Cl)c1)c1ccccc1 (configuration not stated)	Tau FP inhib 32µM, Tau fluor cs inconclusive
[O-][n+]1c2c(c3c4non(O)c4ccc31)CCCC2	Tau ThT inhib 14µM, Tau fluor cs inconclusive
COC(=O)C(=C/C=C/c1ccco1)C(=O)OC	Tau ThT inhib inconclusive
COc1ccc(CCNC(=O)CN2C(=O)COc3ccc(C)cc32)cc1OC	Tau ThT inhib inconclusive
Cc1ccc(NS(=O)(=O)c2cc([N+](=O)[O-])ccc2NNC(=S)Nc2cccc(Cl)c2)c(C)c1	TR SRC2 fluor cs inconclusive, Tau ThT inhib 10µM, Tau FP inhib inconclusive, Tau fluor cs 7.9µM[quencher]
COc1ccccc1C/C(N)=N/OC(=O)/C=C/c1ccccc1	none
O=[N+]([O-])c1ccc(NC(=S)NCCc2ccc(F)cc2)cc1	Tau ThT inhib inconclusive, Tau FP inhib inconclusive, Tau fluor cs 14.1µM[quencher]
CCOC(=O)C1CCCN(c2ccc(NC(=O)c3snc4c(=O)[nH]cnc34)cc2)C1 (configuration not stated)	Tau ThT inhib 2.82µM
C=CC[n+]1c(-c2ccc(C)cc2)csc1Nc1c(C)n(C)n(-c2ccccc2)c1=O	none
O=C(CCCc1ccc(-c2ccccc2F)cc1)Nc1ccc(O)cc1	Tau ThT inhib inconclusive, Tau FP inhib inconclusive, Tau fluor cs 11µM[quencher]
Cc1ccc(/C=N/n2cc(-c3ccccc3)[nH]c2=S)s1	Tau ThT inhib inconclusive, Tau fluor cs inconclusive
Cc1ccc(N(CC(C)C)S(=O)(=O)c2nnc(NC(=O)c3cccs3)s2)cc1	none
Cc1cc(=O)[nH]c2nnc(SCc3ccc(Cl)c(Cl)c3)n12	none
C=CC1=C2C=C(C3CC3)N(Cc3ccco3)C=C2C(=O)C(C)(OC(=O)c2ccco2)C1=O (configuration not stated)	none
COc1cc([N+](=O)[O-])cc(/C=N\NC(=O)C2COc3ccccc3O2)c1O (configuration not stated)	Tau ThT inhib 10µM
CN(C)c1ccc(/C=C2\SC(=S)N(Nc3ncc(C(F)(F)F)cc3Cl)C2=O)cc1	Tau ThT inhib inconclusive
COc1ccccc1CNc1nc(-c2ccc(N(C)C)cc2)nc2ccccc12	Tau ThT inhib 16µM, Tau FP inhib inconclusive, Tau fluor cs 11µM[quencher]
O=C1S/C(=C\c2ccc(N3CCOCC3)o2)C(=O)N1c1ccccc1	Tau ThT inhib 11µM, Tau FP inhib inconclusive
CC(C)(C)c1ccc(/C=N/NC(=O)Cc2c[nH]c3ccccc23)cc1	Tau ThT inhib inconclusive, Tau fluor cs 14.1µM[quencher]
Cc1[nH]nc2c1C(c1ccc(-c3ccc(Cl)cc3)o1)C(C#N)=C(N)O2 (configuration not stated)	Tau ThT inhib 10µM, Tau fluor cs inconclusive
CC(C)CCOc1ccc(C2N=C(N)Nc3nc4ccccc4n32)cc1 (configuration not stated)	TR SRC2 fluor cs 40µM[quencher]
CC1=NN(c2nc(-c3ccc(C)cc3)cs2)C(=O)C1N=Nc1cccc(C)c1 (configuration not stated)	Tau ThT inhib 2µM, Tau FP inhib inconclusive
O=[N+]([O-])c1ccc(Nc2ccc(Cl)cc2)nc1	none
Cc1cc(O)c(C(C)C)cc1N=C1CSC(=O)N1	Tau ThT inhib inconclusive, Tau fluor cs inconclusive
COC(=O)COc1ccc(C2C(C(=O)OC)=C(C)NC3=C2C(=O)c2ccccc23)cc1OC (configuration not stated)	Tau ThT inhib 14µM, Tau fluor cs 14µM[quencher]
O=C(/C=C/c1cccnc1)/C=C/c1cccnc1	Tau ThT inhib 4.47µM, Tau FP inhib inconclusive
COC(=O)c1ccc(C(NC(=O)OCc2ccccc2)/C(=C/[C@@H](C)C(=O)NCc2cc(C)n(C)n2)c2cccnc2)cc1 (some centres not stated)	none
COc1ccc(Nc2nc(-c3ccc(C)cc3)nc3ccccc23)c(OC)c1	Tau ThT inhib inconclusive, Tau fluor cs 7.9µM[quencher]
COC(=O)c1c(-c2cccs2)csc1NC(=O)c1cccc(Cl)c1	TRb-SRC2 inh inconclusive, TR SRC2 fluor cs 1122µM[quencher], Tau ThT inhib inconclusive, Tau FP inhib inconclusive
Cc1nn(-c2ccc(N3CCOCC3)nn2)c(C)c1CCC(=O)NCc1ccc(OC(C)C)cc1	none
Cc1ccccc1C(=O)Oc1ccc(Sc2ccc(O)cc2)cc1	Tau ThT inhib inconclusive, Tau FP inhib 25µM, Tau fluor cs 7.1µM[quencher]
Cc1cccc(NC(=S)N/N=C/c2c[nH]c3ccccc23)c1	Tau ThT inhib 16µM, Tau FP inhib inconclusive, Tau fluor cs 8.9µM[quencher]
O=C(CCCc1ccccc1)Nc1cccc(C(=O)O)c1	none
Oc1ccc2ccccc2c1/C=N/c1nccs1	TRb-SRC2 inh 35.5µM, TR SRC2 fluor cs inconclusive, Tau ThT inhib inconclusive
C=CCN1C(=O)CS/C1=C(\C#N)S(=O)(=O)c1ccc(C)cc1	TRb-SRC2 inh inconclusive, TR SRC2 fluor cs 39.8µM[fluorescent]
Cc1cccc(N2CCC(N3CCN(C4CCCCC4)C(CCO)C3)CC2)c1C (configuration not stated)	Tau ThT inhib 10µM
CCN1/C(=C\C(C)=O)Sc2ccc(OC)cc21	none
COC(=O)C1CCN(Cc2cn(-c3ccccc3)nc2-c2ccc3c(c2)OCO3)CC1	none
COc1ccc(-n2sc3c(c2=S)-c2cc(OC)ccc2NC3(C)C)cc1	Tau ThT inhib inconclusive, Tau FP inhib inconclusive, Tau fluor cs 7.9µM[quencher]
N#CC1(C#N)CC(C=O)=C(N)C1(C#N)CC(=O)c1ccc(F)cc1 (configuration not stated)	Tau ThT inhib 14µM, Tau FP inhib inconclusive, Tau fluor cs inconclusive
C=C(C)C(=O)OCCCCCCCCCCCC	none (no result: Tau ThT inhib, Tau FP inhib, Tau fluor cs)
COc1ccc2[nH]c(=O)c(CN(C)C(=O)c3cccs3)cc2c1	none
CN(C)c1ccc(N2CN=C3SCC(=O)N3C2)cc1	TRb-SRC2 inh 15.8µM, TR SRC2 fluor cs inconclusive, Tau ThT inhib 5.01µM, Tau FP inhib 12.6µM, Tau fluor cs inconclusive
CCC(O)OCCCOC (configuration not stated)	none (no result: Tau ThT inhib, Tau FP inhib, Tau fluor cs)
COc1ccc(-c2cc(=O)[nH][nH]2)cc1	TRb-SRC2 inh inconclusive, Tau ThT inhib 2.2µM, Tau FP inhib inconclusive
COc1ccc(N=C2NN=C(c3c(C)[nH]c4ccccc34)CS2)cc1	Tau ThT inhib inconclusive, Tau fluor cs 25.1µM[quencher]
Cc1cccc(C(=O)n2nc(-c3cccnc3)nc2NCc2ccccc2)c1	TR SRC2 fluor cs 0.0089µM[quencher], Tau ThT inhib inconclusive, Tau fluor cs inconclusive
